Experimental data taken from PubChem BioAssay (EPA / NIEHS).
Records with an inconclusive call do not appear. The source made the active and inactive calls. Rule for the calls, unless noted: active = hit-call score of the fitted dose curve at least 0.9, where 1 is the maximum; inactive = score below 0.9.

Tests used:
[1] = CCTE_Shafer_MEA_dev_firing_rate_mean: CCTE's Neural Network Formation Assay for Mean Firing Rate, Shafer Lab (AID 2284031);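 note: AUC of well mean spike rate recorded on DIV 5 7 9 and 12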;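 for AC50: curve fitted for loss of firing so AC50 reflects decreased mean firing rate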
How it was run: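 Spike frequency (spikes/recording length, averaged over active electrodes) was recorded on days 5, 7, 9 and 12 and collapsed to AUC; rat cortical cultures received compound continuously over 12 days of network development.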

[2] = CCTE_Shafer_MEA_acute_per_network_burst_spike_number_std: CCTE's Neural Acute Assay for Standard Deviation of Number of Spikes in a Network Burst, Shafer Lab (AID 2284020);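 note: fitted for decrease in spike-number SD versus DMSO so actives lower it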
How it was run: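 Acute MEA exposure, rat cortical neurons, 0.03-40 uM. Per-well % change versus own baseline; DMSO as negative control.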

[3] = CCTE_Shafer_MEA_acute_per_network_burst_electrodes_number_mean: CCTE's Neural Acute Assay for Mean Number of Electrodes in a Network Burst, Shafer Lab (AID 2284021);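 note: curves fitted for decreases only so hits reduce electrodes per burst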
How it was run: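 Primary rat cortical networks, mwMEA, 37 C. 20 min stabilization, 40 min baseline, compound 0.03-40 uM, 40 min re-record. Wells need >=10 active electrodes; percent change per well, negative fitting direction.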

[4] = CCTE_Shafer_MEA_acute_network_burst_percentage: CCTE's Neural Acute Assay for Percentage of Network Bursts, Shafer Lab (AID 2284022);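 note: curves fitted for loss so actives lower network burst percentage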
How it was run: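 Readout is the fraction of spikes falling in network bursts, expressed as per-well percent change from a 40-min pre-exposure baseline. Primary rat cortical neurons on MEA were exposed to 0.03-40 uM compound on DIV 13 or 15 and recorded for 40 min at 37 C.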

[5] = CCTE_Shafer_MEA_acute_cross_correlation_HWHM: CCTE's Neural Acute Assay for Cross Correlation at Half Width at Half Maximum, Shafer Lab (AID 2284026);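 note: percent change per well from pre-dose baseline in spike cross-correlogram half width; hits are a decrease in cross-correlogram half width relative to DMSO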;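 for outcome: spontaneous network firing of rat primary cortical neurons on multiwell microelectrode arrays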
How it was run: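 Rat cortical neuron cultures on microelectrode arrays were equilibrated 20 min at 37 C, recorded 40 min at baseline, then 40 min after compound addition (0.03-40 uM, ≥3 wells). Spikes were detected at 8x rms noise after 300-5000 Hz band-pass filtering.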

[6] = CCTE_Shafer_MEA_acute_synchrony_index: CCTE's Neural Acute Assay for Synchrony, Shafer Lab (AID 2284027);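 note: network synchrony index of spontaneous spiking in primary rat cortical neurons on MEAs; fitted for loss of signal so actives lower synchrony relative to DMSO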
How it was run: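 The synchrony index is taken as percent change per well between a 40 min baseline and a 40 min recording with compound (0.03–40 uM), at 37C. Rat cortical cultures on multiwell MEAs at DIV 13 or 15, spike threshold 8× rms noise.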

[7] = CCTE_Deisenroth_AIME_384WELL_CTox_Active: Cytotoxicity Assessment (CTOX) in CCTE's 384-well Estrogen Receptor Transactivation Assay with AIME metabolic competence (metabolism positive), Deisenroth Lab (AID 2284037; active = hit-call score of the fitted dose curve at least 0.9, where 1 is the maximum;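 note: chemicals first conditioned 2 h by alginate-bound induced rat liver S9 before cells; activity means signal loss indicating cell death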)
How it was run: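 VM7Luc4E2 breast cells received medium pre-incubated 2 h with chemical over alginate microspheres holding induced male Sprague Dawley rat liver S9; viability read 24 h later by protease-substrate fluorescence. Loss of signal, bidirectional fit, 0.002–200 uM.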

[8] = CCTE_Deisenroth_AIME_384WELL_CTox_Inactive: Cytotoxicity Assessment (CTOX) in CCTE's 384-well Estrogen Receptor Transactivation Assay without AIME metabolic competence (metabolism negative), Deisenroth Lab (AID 2284039; active = hit-call score of the fitted dose curve at least 0.9, where 1 is the maximum;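 note: cell viability via live-cell protease substrate cleaved to fluorescent probe; cells exposed 24 h to medium preincubated 2 h with alginate-water beads without S9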)
How it was run: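 VM7Luc4E2 human breast cells received conditioned medium from a 2 h incubation of chemical with alginate-water microspheres (no S9), then were exposed 24 h. Viability was read as protease-substrate cleavage to a fluorescent probe; loss of signal was fitted bidirectionally over 0.002–200 uM.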

[9] = molecular target: Estrogen receptor (Homo sapiens) (UniProt P03372); assay: CCTE_Deisenroth_AIME_384WELL_LUC_Active: CCTE's 384-well Estrogen Receptor Transactivation Assay with AIME metabolic competence (ERTA luciferase; metabolism positive), Deisenroth Lab (AID 2284030; active = hit-call score of the fitted dose curve at least 0.9, where 1 is the maximum)
How it was run: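 AIME metabolism-positive mode: chemicals 0.002 - 200 uM, 2 h with alginate-bound PB/BNF-induced rat S9 → medium to VM7Luc4E2 ERTA, 24 h → luciferase. Positive fit vs 17beta-estradiol; n=4 typical.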

[10] = molecular target: Estrogen receptor (Homo sapiens) (UniProt P03372); assay: CCTE_Deisenroth_AIME_384WELL_LUC_Inactive: CCTE's 384-well Estrogen Receptor Transactivation Assay without AIME metabolic competence (ERTA luciferase; metabolism negative), Deisenroth Lab (AID 2284038; active = hit-call score of the fitted dose curve at least 0.9, where 1 is the maximum;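 note: hits raise estrogen receptor luciferase signal so potencies reflect agonists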)
How it was run: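 VM7Luc4E2 ER transactivation, luciferase bioluminescence after 24 h, using medium pre-incubated 2 h with S9-free alginate microspheres. Concentrations 0.002–200 uM; gain of signal fitted relative to 17beta-estradiol.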

Chain of Estrogen receptor (Homo sapiens) (P03372 whole entry, looked up): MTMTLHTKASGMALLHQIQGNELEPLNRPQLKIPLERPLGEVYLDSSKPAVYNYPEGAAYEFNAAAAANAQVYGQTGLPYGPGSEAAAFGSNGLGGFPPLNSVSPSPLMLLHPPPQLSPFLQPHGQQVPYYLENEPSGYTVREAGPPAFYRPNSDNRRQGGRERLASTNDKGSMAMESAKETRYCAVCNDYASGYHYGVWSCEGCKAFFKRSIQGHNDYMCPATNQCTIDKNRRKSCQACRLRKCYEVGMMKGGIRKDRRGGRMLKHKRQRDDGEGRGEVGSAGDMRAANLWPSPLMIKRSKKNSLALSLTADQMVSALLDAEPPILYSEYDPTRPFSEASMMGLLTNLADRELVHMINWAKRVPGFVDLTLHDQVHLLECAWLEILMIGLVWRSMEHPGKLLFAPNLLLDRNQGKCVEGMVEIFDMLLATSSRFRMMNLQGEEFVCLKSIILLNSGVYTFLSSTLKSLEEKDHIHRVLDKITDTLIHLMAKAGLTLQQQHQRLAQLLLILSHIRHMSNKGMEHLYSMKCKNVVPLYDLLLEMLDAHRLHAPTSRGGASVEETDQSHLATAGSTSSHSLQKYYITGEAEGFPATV

SMILES: O=CC(F)(F)C(F)(F)C(F)(F)C(F)F
- outcome [1]: inactive

SMILES: N=C(N)c1ccc(OCCCCCOc2ccc(C(=N)N)cc2)cc1
- outcome [2]: inactive
- AC50 [3]: 2.5 µM (active)
- outcome [4]: inactive
- AC50 [5]: 32 µM (active)
- AC50 [6]: 26.3 µM (active)

SMILES: O=C(CCCN1CCC(O)(c2ccc(Cl)cc2)CC1)c1ccc(F)cc1
- outcome [2]: inactive
- outcome [3]: inactive
- outcome [4]: inactive
- outcome [5]: inactive
- outcome [6]: inactive
- AC50 [1]: 390 nM (active)

SMILES: COC(=O)C(F)(F)C(F)(F)C(F)(F)F
- outcome [1]: inactive

SMILES: CCCCCCCCCCCC
- outcome [2]: inactive
- outcome [3]: inactive
- outcome [4]: inactive
- outcome [5]: inactive
- outcome [6]: inactive
- outcome [7]: inactive
- AC50 [8]: 100 µM (active)

SMILES: C=CC(F)(F)C(F)(F)C(F)(F)C(F)(F)F
- outcome [1]: inactive

SMILES: CCCCC=O
- outcome [2]: inactive
- outcome [3]: inactive
- AC50 [4]: 32.7 µM (active)
- outcome [5]: inactive
- outcome [6]: inactive

SMILES: CCCCc1oc2ccccc2c1C(=O)c1cc(I)c(OCCN(CC)CC)c(I)c1
- outcome [2]: inactive
- outcome [3]: inactive
- outcome [4]: inactive
- outcome [6]: inactive

SMILES: CN(C)CCOC(c1ccccc1)c1ccccc1
- outcome [2]: inactive
- AC50 [3]: 1.25 µM (active)
- AC50 [4]: 7.74 µM (active)
- outcome [6]: inactive
- outcome [1]: inactive

SMILES: COc1cc([N+](=O)[O-])ccc1N
- outcome [9]: inactive
- AC50 [7]: 118 µM (active)
- outcome [10]: inactive
- AC50 [8]: 100 µM (active)

SMILES: CCCCc1ccc2ccccc2c1S(=O)(=O)O
- outcome [9]: inactive
- outcome [10]: inactive
- outcome [8]: inactive

SMILES: Oc1ccc(Cc2ccccc2O)cc1
- outcome [2]: inactive
- outcome [3]: inactive
- outcome [4]: inactive
- outcome [5]: inactive
- outcome [6]: inactive

SMILES: O=C1NS(=O)(=O)c2ccccc21
- outcome [2]: inactive
- outcome [3]: inactive
- outcome [4]: inactive
- outcome [5]: inactive
- outcome [6]: inactive
- outcome [1]: inactive

SMILES: CCC(C)c1ccccc1O (configuration not stated)
- outcome [2]: inactive
- outcome [3]: inactive
- AC50 [4]: 5 µM (active)
- AC50 [5]: 8.95 µM (active)
- AC50 [6]: 7.45 µM (active)
- outcome [7]: inactive
- AC50 [8]: 0.00093 µM (active)

SMILES: Nc1ccn([C@@H]2O[C@H](CO)[C@@H](O)C2O)c(=O)n1 (some centres not stated)
- AC50 [1]: 471 nM (active)

SMILES: O=C(CC(=O)C(F)(F)C(F)(F)C(F)(F)F)c1cccs1
- outcome [1]: inactive

SMILES: O=C(C=C(O)C(F)(F)F)C(F)(F)F
- outcome [1]: inactive

SMILES: CC(=O)Nc1ccc(O)cc1
- outcome [2]: inactive
- outcome [3]: inactive
- outcome [4]: inactive
- outcome [5]: inactive
- outcome [6]: inactive
- outcome [1]: inactive
- outcome [7]: inactive

SMILES: O=C(F)C(F)(F)C(F)(F)C(F)(F)C(F)F
- outcome [1]: inactive

SMILES: O=P(O)(O)CCC(F)(F)C(F)(F)C(F)(F)C(F)(F)C(F)(F)C(F)(F)C(F)(F)C(F)(F)F
- outcome [1]: inactive

SMILES: Oc1c(Cl)cc(Cl)cc1Sc1cc(Cl)cc(Cl)c1O
- AC50 [2]: 5 µM (active)
- outcome [3]: inactive
- AC50 [4]: 7.49 µM (active)
- AC50 [5]: 9.62 µM (active)
- AC50 [6]: 8.67 µM (active)

SMILES: CCCCCCCCCC=CCC1CC(=O)OC1=O (configuration not stated)
- outcome [9]: inactive
- outcome [10]: inactive
- outcome [8]: inactive

SMILES: OCC(CO)(CBr)CBr
- outcome [2]: inactive
- outcome [3]: inactive
- outcome [4]: inactive
- outcome [5]: inactive
- outcome [6]: inactive
- outcome [7]: inactive

SMILES: O=C(F)C(F)(F)C(F)(F)C(F)(F)C(=O)F
- outcome [1]: inactive

SMILES: CN(CCO)S(=O)(=O)C(F)(F)C(F)(F)C(F)(F)C(F)(F)C(F)(F)C(F)(F)C(F)(F)C(F)(F)F
- outcome [1]: inactive

SMILES: c1cnc2c(c1)ccc1cccnc12
- AC50 [7]: 30.9 µM (active)
- AC50 [8]: 15.7 µM (active)

SMILES: COC(=O)C(F)(F)C(F)(F)C(F)(F)C(F)(F)C(F)(F)F
- outcome [1]: inactive

SMILES: FC(F)=C(F)C(F)(F)C(F)(F)C(F)(F)C(F)F
- outcome [1]: inactive

SMILES: CC(C)c1c(C(=O)Nc2ccccc2)c(-c2ccccc2)c(-c2ccc(F)cc2)n1CC[C@@H](O)C[C@@H](O)CC(=O)O
- AC50 [1]: 13 nM (active)

SMILES: O=P(O)(O)CCC(F)(F)C(F)(F)C(F)(F)C(F)(F)C(F)(F)C(F)(F)F
- outcome [1]: inactive

SMILES: OCC(F)(F)C(F)(F)C(F)(F)C(F)(F)C(F)(F)C(F)(F)C(F)(F)C(F)(F)C(F)(F)C(F)(F)C(F)(F)F
- outcome [1]: inactive

SMILES: FCOC(C(F)(F)F)C(F)(F)F
- outcome [1]: inactive

SMILES: CCCCC(CC)C(=O)O (configuration not stated)
- outcome [7]: inactive
- outcome [8]: inactive

SMILES: Cc1ccc(S(=O)(=O)O)cc1
- outcome [8]: inactive

SMILES: O=C(O)CCC(F)(F)C(F)(F)C(F)(F)C(F)(F)C(F)(F)F
- outcome [1]: inactive

SMILES: NC(C(F)(F)F)C(F)(F)F
- outcome [1]: inactive

SMILES: CCCCCCCCCCCCOC(=O)c1cc(O)c(O)c(O)c1
- outcome [7]: inactive
- outcome [10]: inactive
- AC50 [8]: 128 µM (active)

SMILES: CC(C)[C@@H]1CC[C@@H](C)C[C@H]1O
- outcome [8]: inactive

SMILES: CCCCCCCCCCCCOS(=O)(=O)O
- AC50 [7]: 143 µM (active)
- AC50 [8]: 147 µM (active)

SMILES: O=C(O)C(F)(F)OC(F)(F)C(F)(F)OC(F)(F)C(F)(F)OC(F)(F)C(F)(F)C(F)(F)C(F)(F)F
- outcome [1]: inactive

SMILES: O=S(=O)(O)c1ccccc1
- outcome [7]: inactive

SMILES: O=CC(F)(F)C(F)(F)C(F)(F)F
- outcome [1]: inactive

SMILES: CC(O)COc1ccccc1 (configuration not stated)
- outcome [7]: inactive
- outcome [8]: inactive
